This is part of a sample that, as a whole, favours compounds with a hit. Of some 83,000 tested, about 20% had one in any assay.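 A percent growth of 40 corresponds to 60% growth inhibition; 0 means no net growth; -100 means all cells died. Active threshold: below 10.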 Unmarked numbers belong to inactive results. Activity calls are given as the source filed them.

Some test systems named below: HCT-15 colon; HT29 colon; SNB-75 CNS; SNB-19 CNS; U251 CNS; PC-3 prostate; SK-MEL-5 melanoma; UACC-62 melanoma; LOX IMVI melanoma; SK-MEL-28 melanoma; SK-MEL-2 melanoma; EKVX NSCLC; SN12C renal; UO-31 renal; TK-10 renal; ACHN renal; CAKI-1 renal; A498 renal; CCRF-CEM leukemia; MOLT-4 leukemia.
Experiment in all cases: NCI-60 one-dose screen, 48 h (100 = growth as untreated, 0 = no growth, -100 = all killed)
What all share (conditions): 10 µM unless noted

Consider `CCN(CC)CCCN1C(=O)c2c(c(C)c3c(oc4cc(OC)ccc43)c2C)C1=O`, for which the growth is 80.6% in the assay with HCT-15 colon; 86.9% in the assay on HT29 colon; 146% with SNB-75 CNS; 99.1% in the assay on SNB-19 CNS; 103% in the assay with U251 CNS; 85.3% with PC-3 prostate. The growth in the assay with SK-MEL-5 melanoma is 77.6%; in the assay on UACC-62 melanoma, 102%; with LOX IMVI melanoma, 87.7%; in the assay with SK-MEL-28 melanoma it was -82.6% (active); in the assay on SK-MEL-2 melanoma, 112%; in the assay with EKVX NSCLC it was 99.3%. Further, the growth is 89.1% in the assay on SN12C renal; 67.4% in the assay with UO-31 renal; 112% in the assay on TK-10 renal; 63.1% in the assay on ACHN renal; 93.2% in the assay with CAKI-1 renal; 97.7% in the assay on A498 renal. Further, the growth in the assay with CCRF-CEM leukemia was 61%; in the assay on MOLT-4 leukemia, 93.9%.
For `CC1=CC=C(NC(=O)/C=C/c2ccccc2)CC1Nc1nccc(-c2cccnc2)n1` (stereo not given), the growth in the assay with HCT-15 colon is 14.6%; in the assay with HT29 colon, 13.6%; in the assay on SNB-75 CNS it was 8.46% (active); in the assay with SNB-19 CNS, 66.8%; with U251 CNS, 38.1%; with PC-3 prostate it was 25.2%. The growth was -42.9% (active) with SK-MEL-5 melanoma; 37.9% in the assay with UACC-62 melanoma; 41.3% with LOX IMVI melanoma; 35.3% in the assay with SK-MEL-28 melanoma; 28.2% with SK-MEL-2 melanoma; 67.4% with EKVX NSCLC. The growth in the assay on SN12C renal is 50.3%; with UO-31 renal it was 65.2%; in the assay on TK-10 renal, 107%; in the assay with ACHN renal, 50.3%; with CAKI-1 renal, 32.5%; in the assay on A498 renal, 24.7%. Further, the growth is 19.4% with CCRF-CEM leukemia and 26% in the assay with MOLT-4 leukemia.
With `COc1cc(Cl)cc(-c2nn(C(=O)NS(=O)(=O)c3ccc(Cl)cc3)cc2-c2ccncc2)c1`, the growth in the assay on HCT-15 colon was 98.4%; in the assay on HT29 colon it was 30.8%; in the assay with SNB-75 CNS, -8.56% (active); in the assay with SNB-19 CNS, 97.2%; with U251 CNS it was 70.6%; in the assay on PC-3 prostate it was 88.9%. Moreover, the growth is 95.2% with SK-MEL-5 melanoma; 73.3% in the assay with UACC-62 melanoma; 45.5% in the assay on LOX IMVI melanoma; 95.8% with SK-MEL-28 melanoma; 95% in the assay on SK-MEL-2 melanoma; 59.5% in the assay on EKVX NSCLC. Further, the growth in the assay with SN12C renal was 92.5%; with UO-31 renal, 63%; in the assay with TK-10 renal, 85.8%; in the assay on ACHN renal it was 80.6%; in the assay on CAKI-1 renal it was 91%; in the assay with A498 renal, 70.2%. The growth was 88% in the assay on CCRF-CEM leukemia and 76.2% in the assay with MOLT-4 leukemia.
Consider `C=C(C)[C@@H]1CC[C@]2(C)[C@H](CC(=O)N[C@H]3[C@@H]4C[C@](C)(C(=O)OC)CC[C@]4(C)CC[C@]32C)[C@@]1(C)CCC#N`, for which the growth with HCT-15 colon was 68.6%; with HT29 colon, 70.9%; in the assay with SNB-75 CNS, 96.5%; in the assay with SNB-19 CNS it was 89%; with U251 CNS, 79.9%; in the assay with PC-3 prostate, 42.9%. The growth was 49.7% in the assay on SK-MEL-5 melanoma; 68.3% in the assay with UACC-62 melanoma; 96.9% with LOX IMVI melanoma; 104% in the assay on SK-MEL-28 melanoma; 95.3% with SK-MEL-2 melanoma; 93.2% with EKVX NSCLC. For the same compound, the growth is 79.4% with SN12C renal; 75.7% in the assay with UO-31 renal; 104% in the assay on TK-10 renal; 88% with ACHN renal; 79.2% in the assay on CAKI-1 renal; 101% with A498 renal. Besides, the results for the growth with CCRF-CEM leukemia and in the assay on MOLT-4 leukemia were 75.1% and 42.7%, respectively.
`Fc1ccccc1-c1cnn2cc(-c3ccccc3)cnc12`: the growth in the assay with HCT-15 colon is 90.5%; in the assay on HT29 colon, 105%; in the assay on SNB-75 CNS, 81.7%; in the assay on SNB-19 CNS it was 94.1%; in the assay on U251 CNS it was 98.9%; in the assay with PC-3 prostate it was 88.5%. The growth with SK-MEL-5 melanoma is 101%; in the assay with UACC-62 melanoma, 91.5%; in the assay on LOX IMVI melanoma, 98.7%; in the assay on SK-MEL-28 melanoma, 113%; with SK-MEL-2 melanoma, 107%; with EKVX NSCLC, 103%. For the same compound, the growth is 92.1% in the assay on SN12C renal; 85.6% in the assay with UO-31 renal; 104% with TK-10 renal; 101% in the assay with ACHN renal; 88.8% with CAKI-1 renal; 87.8% in the assay with A498 renal. The growth with CCRF-CEM leukemia was 93.3%; with MOLT-4 leukemia, 98.1%.
In the case of `CCOc1ccccc1NC(=O)c1cc2ccccc2cc1O`, the growth with HCT-15 colon was 45.4%; with HT29 colon, 99.8%; in the assay on SNB-75 CNS, 87.7%; in the assay with SNB-19 CNS, 52.9%; in the assay with U251 CNS it was 24.4%; in the assay on PC-3 prostate, 20.9%. Also, the growth with SK-MEL-5 melanoma was 25.6%; in the assay with UACC-62 melanoma, 21.2%; with LOX IMVI melanoma, 51.1%; in the assay on SK-MEL-28 melanoma, 87.7%; in the assay on SK-MEL-2 melanoma, 37.4%; in the assay with EKVX NSCLC it was 75%. The growth is 42.8% in the assay with SN12C renal; 23.7% in the assay with UO-31 renal; 50.6% in the assay on TK-10 renal; 29.3% with ACHN renal; 45.7% in the assay with CAKI-1 renal; 32.7% with A498 renal. The values for the growth in the assay on CCRF-CEM leukemia and in the assay with MOLT-4 leukemia were 32.4% and 44.6%, respectively.
As to `COc1ccc(Nc2nn3c(SCC(=O)c4ccc(C)cc4)nnc3s2)cc1`, the growth in the assay with HCT-15 colon is 105%; in the assay with HT29 colon it was 105%; in the assay with SNB-75 CNS, 95.7%; in the assay with SNB-19 CNS it was 98.8%; in the assay with U251 CNS it was 106%; in the assay on PC-3 prostate, 85.5%. In addition, the growth was 95.4% in the assay on SK-MEL-5 melanoma; 83.7% in the assay with UACC-62 melanoma; 95.9% in the assay on LOX IMVI melanoma; 109% in the assay on SK-MEL-28 melanoma; 98.2% in the assay with SK-MEL-2 melanoma; 99.9% in the assay with EKVX NSCLC. Also, the growth in the assay on SN12C renal is 101%; with UO-31 renal, 58.7%; in the assay with TK-10 renal, 107%; in the assay with ACHN renal, 86.5%; with CAKI-1 renal, 75.2%; in the assay on A498 renal, 93.7%. Also, the growth with CCRF-CEM leukemia was 98.1%; in the assay with MOLT-4 leukemia, 85.4%.

These data come from PubChem BioAssay (NCI).
